# Measurements published in PubChem BioAssay (Tox21).
# Records with an inconclusive call do not appear. Where a call stands in place of a potency, no number is given. Unmarked numbers belong to inactive results. Activity calls are given as the source filed them. Calls follow the shape of the dose curve; as a rule, active = well fitted activation curve with a large enough effect in the signal ratio in the repeat runs (not every such curve was filed as active); inconclusive = weak or mixed curves, or effect the other way; inactive = no such curve, though single readings can be large or run the other way; the % refers to the signal ratio.
# Test: qHTS assay for small molecule agonists of the antioxidant response element (ARE) signaling pathway (AID 743202)
# Conditions: HepG2 ARE-bla reporter, beta-lactamase FRET, 16 h; series mostly up to 73.3 µM
# Excerpt: U.S. Tox21 Program National Center for Advancing Translational Sciences [NCATS] NIH Chemical Genomics Center [NCGC] U.S. Environmental Protection Agency [EPA] National Institutes of Environmental Health Sciences [NIEHS] National Toxicology Program [NTP] U.S. Food and Drug Administration [FDA] Tox21 Assay Overview: Oxidative stress has been implicated in the pathogenesis of a variety of diseases ranging from cancer to neurodegeneration. The antioxidant response element (ARE) signaling pathway plays an important role in the amelioration of oxidative stress. The CellSensor ARE-bla HepG2 cell line (Invitrogen) can be used for analyzing the Nrf2/antioxidant response signaling pathway. Nrf2 (NF-E2-related factor 2) and Nrf1 are transcription factors that bind to AREs and activate these genes. The CellSensor ARE-bla Hep G2 cell line contains a beta-lactamase reporter gene under control of the Antioxidant Response Element (ARE) stably integrated into HepG2 cells. The activation of the report gene under culture conditions can be detected by fluorescence intensity. This cell line has been used to screen the Tox21 10K compound library to identify agonists that induce oxidative stress.
# Tox21 Assay Protocol Summary: The ARE-bla cells were dispensed at 2,000 cells/5 ul/well in 1536-well black wall/clear bottom plates using a Multidrop dispenser. After the assay plates were incubated at a 37 C/5% CO2 incubator for 5 hours, 23 nL of compounds dissolved in DMSO, positive controls or DMSO only was transferred to the assay plate by a pin tool. The plates were incubated at 37 C for 16 hours. After 1 uL of LiveBLAzer B/G FRET substrate was added using a Flying Reagent Dispenser, the plates were incubated at room temperature for 2 hours, and fluorescence intensity was measured by an Envision plate reader.
# Potency is read from the fitted curve at half-maximal effect.
SMILES,Potency,activation
COc1cc(CC(C)N)cc(OC)c1OC (stereo not given),inactive,
Brc1c(Br)c(Br)c(Br)c(Br)c1Br,,-11.1% [at 8.36 µM]
Cl/C=C/CCl,inactive,
Cc1cc(OC(=O)N(C)C)nn1C(=O)N(C)C,inactive,
Cc1cccc2sc3nncn3c12,1.37 µM (active),
NC1(c2ccccc2)CCCCC1,inactive,
O=P(O)(O)c1ccccc1,inactive,
N#CN=C1SCCN1Cc1ccc(Cl)nc1,inactive,
CN(C)CCN(C)C,inactive,
Cc1ccc(-c2nc3ccc(C)cn3c2CC(=O)N(C)C)cc1,inactive,
CC1N=C(N)OC1c1ccccc1 (stereo not given),inactive,
O=C(Cl)/C=C/C(=O)Cl,22 µM (active),
COc1cccc([C@@]2(O)CCCC[C@@H]2CN(C)C)c1,inactive,
ClC(Cl)(Cl)Cl,inactive,
CCC(C)C(C)(COC(N)=O)COC(N)=O (stereo not given),inactive,
CCNP(=S)(OC)O/C(C)=C/C(=O)OC(C)C (stereo not given),inactive,
ClCCCCCCCl,inactive,
COC(=O)c1ccccc1CS(=O)(=O)NC(=O)Nc1nc(OC)cc(OC)n1,inactive,
ClC1=C(Cl)C2(Cl)C(CBr)CC1(Cl)C2(Cl)Cl (stereo not given),inactive,
BrCC1CO1 (stereo not given),inactive,

SMILES,Potency,activation
COP(=O)(OC)O/C(C)=C/C(=O)N(C)C,inactive,
CC[C@@H](CO)NC(=O)[C@@H]1C=C2c3cccc4c3c(cn4C)C[C@H]2N(C)C1,inactive,
ClCCCCl,inactive,
CCC(C(N)=O)N1CCCC1=O (stereo not given),inactive,
[P]#[In],inactive,
CC(C)[C@]12CC(=O)[C@H](C)[C@H]1C2,inactive,
CCCC[N+](=O)[O-],inactive,
OCC(Cl)CCl (stereo not given),inactive,
CCOC(=O)Nc1cccc(OC(=O)Nc2ccccc2)c1,inactive,
CN(C)CCc1c[nH]c2cccc(OP(=O)(O)O)c12,inactive,
CCCCCCCCBr,inactive,
NNC(N)=O,inactive,
C=CCc1cc(OC)c2c(c1)OCO2,inactive,
O=C1CC(=O)NC(=O)N1,inactive,
CON(C)C(=O)Nc1ccc(Br)c(Cl)c1,inactive,
Cn1c(N)nc2c3cccnc3ccc21,inactive,
CC(C)(C)C(=O)Cl,inactive,
COP(=O)(O)OC,inactive,
CC(Cc1ccccc1)NCCn1cnc2c1c(=O)n(C)c(=O)n2C (stereo not given),inactive,
CCCC(C)C1(CC)C(=O)N=C(S)NC1=O (stereo not given),inactive,
